# Screens from PubChem.
# Rows were chosen to be rich in hits. Some 21% of all compounds tested hit in one or more screens of this group.
# Shiga toxin inh = A qHTS for Small Molecule Inhibitors of Shiga Toxin | Vero cells, Shiga toxin protein synthesis inhibition reporter | inhibition, % at 38.7 µM | 9.2% of 290,000 active | AID 2315, 2010; in the data active means inhibition mostly above about 28%, no sharp cut-off; inactive means mostly below about 43%; further: 0% is about no effect
# SARS PLP yeast = qHTS of Yeast-based Assay for SARS-CoV PLP. Potency, µM (doses to about 32.9 µM), for inactives: at the top dose activity, positive = growth rescue, actives largely listed as activators. 0.19% of 330,000 active. S. cerevisiae expressing SARS-CoV PLpro, growth rescue. AID 485353, 2010; calls by dose curve; further: potency means the concentration at half of the fitted maximal effect; 0% is about no effect; nearly all actives have a fitted effect of over 55% in size
# Pf growth 48h = Primary qHTS for delayed death inhibitors of the malarial parasite plastid, 48 hour incubation; Potency, µM (top dose mostly 28.7 µM), for inactives: at the highest dose activity change, negative = inhibition, most hits filed as inhibitors; P. falciparum luciferase growth in erythrocytes, 48 h; 5.9% of 310,000 active; further: potency means the concentration at half of the fitted maximal effect; on the % scale 0 is the no-effect control and ±100 the full control effect
#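 A one-generation exposure of luciferase-tagged malaria parasites in RPMI 1640/Albumax erythrocyte culture, 37 C and 5% CO2. Inhibition is inferred from decreased luminescence after adding detection reagent.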
# NS1 function inh = qHTS Assay for Inhibitors of Influenza NS1 Protein Function | Potency, µM (top dose mostly 46.1 µM), inactives show at the top dose activity, positive = more growth | 0.4% of 270,000 active | AID 2326, 2010; calls by dose curve; further: potency means the concentration at half of the fitted maximal effect; actives are rising curves; nearly all actives have a fitted effect of over 50% in size
#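 In this qHTS, NS1 from influenza A is expressed in budding yeast, where it slows growth. Cells are switched from glucose to 2% galactose medium (pH 6.0, -URA), treated with compound, and growth recovery is read at OD600.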
# Pf growth 96h = Primary qHTS for delayed death inhibitors of the malarial parasite plastid, 96 hour incubation | 6.9% of 320,000 active | P. falciparum luciferase reporter growth, 96 h | Potency, µM (doses to about 28.7 µM), for the others: top-dose activity change, negative = inhibition, most hits filed as inhibitors; further: potency means the concentration at half of the fitted maximal effect; on the % scale 0 is the no-effect control and ±100 the full control effect
#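 P. falciparum expressing integrated firefly luciferase grown in erythrocytes (2% hematocrit, 0.05% parasitemia final) with compounds for 96 hours at 37 C, 5% CO2. Growth inhibition read as loss of luminescence after adding luciferase detection reagent.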
# CHX counter = Cycloheximide Counterscreen for Small Molecule Inhibitors of Shiga Toxin; cell reporter, cycloheximide protein synthesis inhibition counterscreen; max response, %; 12% of 300,000 active; AID 2314, 2010; in the data active means max response mostly above about 13%, no sharp cut-off; inactive means mostly below about 14%; further: read at 38.3 µM for the half of the compounds with a filed dose; 0% is about no effect
# Starred values were filed as active, the others as inactive; i = inactive; ? = inconclusive; / = no result given. Unless noted, the call rests on the fitted dose curve; in most records, active means well fitted inhibition curve with a large enough effect; inconclusive means small, poorly fitted or top-dose-only effect, or another doubt; inactive means no such curve, though single readings can be large or run the other way.
SMILES,Shiga toxin inh,SARS PLP yeast,Pf growth 48h,NS1 function inh,Pf growth 96h,CHX counter
Cc1cc(Cl)cc(Cl)c1OCCOc1cccc2cccnc12,13,0%,/,-54%,4.1µM*,9
COc1ccc(NS(=O)(=O)c2cc(NC(=O)c3ccc(=O)[nH]n3)ccc2N2CCOCC2)cc1,/,-2%,?,/,?,/
Oc1cccc2ccc(/C=C/c3c(F)cccc3Cl)nc12,158*,3%,237%,-1%,182%,53*
Cc1cc(C(=O)N/N=C/c2cccnc2)cs1,19,4%,30%,-9%,-23%,14
CCOC(=O)C1=C(Nc2ccccc2)CC(C)(O)C(C(=O)OCC)C1c1ccc(Br)cc1 (stereo not given),10,-19%,15µM*,-17%,?,-5
O=C(Nc1nc(-c2cccs2)cs1)c1ccc([N+](=O)[O-])o1,/,-1%,?,/,?,/
CCOC(=O)C1CCC(CNCc2ccc(Cl)cc2)CC1 (stereo not given),-7,4%,-12%,-3%,52%,-1
COc1ccc(-c2noc(Cc3cccs3)n2)cc1,82*,0%,106%,-10%,45%,32*
Cc1noc(C)c1CSCC(=O)OCc1nc2ccccc2c(=O)n1CC#N,-17,6%,-15%,7%,?,15
CC(C)C(=O)Nc1nnn(C)n1,16,-7%,-23%,2%,-23%,-2
COc1cc(C(C)=O)ccc1OCc1cc(C(=O)N2CCSCC2)no1,8,/,45%,1%,?,18
COCCn1c(SCC(=O)NC2CC2)nnc1-c1ccco1,-10,-1%,6%,-4%,24%,-1
CCSc1nnc(NC(=O)C2CC(=O)N(Cc3ccc(C)cc3)C2)s1 (stereo not given),-4,0%,-7%,/,?,-1
COc1ccc(Nc2cc(Nc3ccccc3)ncn2)cc1,49*,-3%,94%,-2%,1%,31*
Cc1ccc(NC(=O)c2cc(C)nn2-c2ccccc2)cc1,-12,-5%,/,0%,13µM*,-1
COc1ccc(OC)c(NC(=O)CSc2nnc(CNC(=O)c3cccs3)o2)c1,3,3%,6%,17%,?,1
CC1(C)CC(=O)C=C(NCCc2c[nH]c3ccccc23)C1,0,0%,-3%,5%,1%,9
CCOc1ccccc1C(=O)NCC(=O)NCC(C)(C)N1CCOCC1,/,3%,-12%,/,-1%,/
CC(NC(=S)NC1CCC(C(C)(C)C)CC1)c1ccccc1 (stereo not given),-5,-2%,7.4µM*,18%,9.3µM*,-2
CN1CCN(c2nc(-c3ccc(Br)cc3)nnc2-c2ccccc2)CC1,11,-1%,?,-7%,-6%,22*
CCCCC1=CC2=CC(=O)C(C)(OC(=O)CC)C(=O)C2=CN1C1CCCCC1 (stereo not given),-7,1%,?,-2%,9.3µM*,-3
COc1ccc(-c2nc3c(c4nnc(SC(C)C(=O)Nc5ccc(C)cc5)n24)COC(C)(C)C3)cc1 (stereo not given),-8,2%,7.4µM*,5%,2.6µM*,-3
COC(=O)c1ccc(NC(=O)c2ccc(OC(C)=O)c(OC)c2)cc1,48*,-1%,184%,-2%,-23%,33*
Cc1ccc(-c2cc(C(=O)N3CCN(c4ncccn4)CC3)c3ccccc3n2)cc1,53,-9%,?,-88%,13%,49*
O=C(OCc1cc(=O)n2c(n1)sc1ccccc12)c1cccc(O)c1,49*,-20%,72%,21%,32%,23*
CC(C)C[C@@]12C(=O)N(c3cccc(Cl)c3)C(=O)N1[C@H](c1ccc(F)cc1)[C@@H]1C(=O)N(C3CCCCC3)C(=O)[C@@H]12,/,6%,4.1µM*,/,?,/
COCCn1c(SCc2nc(N)nc(Nc3ccccc3C)n2)nc2ccccc2c1=O,-10,5%,6%,-6%,?,-2
O=C(Cn1nnc(-c2ccccc2)n1)c1ccccc1,84,18%,8%,-6%,?,2
Cc1nnsc1C(=O)N/N=C/c1ccccc1,4,-32%,7%,-5%,?,4
